HSF1 activator – increases HSF-1 driven luciferase reporter signal | NIH3T3-HGL HSF-1 luciferase reporter, MG132, 8 h; 100% = twice DMSO control signal | activation, % at 9 µM | actives 1.7% (n = 300,000);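 active = mean replicate activation of at least 50% with a set share of replicates each reaching 50%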;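 also: 0% = median of the neutral control wells and 100% = twice that signal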
MITF act – increases MITF-driven TRPM1 promoter luciferase signal | SK-MEL-5 TRPM1-promoter luciferase, 24 h; % of positive control, neutral wells = 0 | activation, % at 12.5 µM | actives 0.75% (n = 300,000);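 active = mean activation of at least 80% with every replicate also reaching 80%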;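 also: 0% = neutral control wells and 100% = parthenolide positive control wells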
Wnt act – activates Wnt/beta-catenin signaling in a reporter cell assay. activation, % at 9.35 µM. activator, plate reader. actives 1.2% (n = 300,000); in the data active = activation above about 30%, passing the limit was not always enough;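 also: 0% = neutral control wells and 100% = positive control wells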
esBAF inh – blocks esBAF chromatin remodeling in mouse ES cells; Bmi1-luciferase knock-in reporter, 24 h; 100% = twice the neutral-well signal; reporter increase, % at 12.5 µM; actives 2% (n = 350,000); AID 602393; in the data active = activation above about 40%;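 also: 0% = median of the plate's neutral control wells and 100% = double that signal; a rise in the Bmi1 reporter signal indicates esBAF inhibition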
HSF1 inh – HSF1 inhibition; activity change, negative = inhibition, % at 7.5 µM (by protocol); actives 0.77% (n = 300,000); NIH3T3-HGL HSE-luciferase, MG132-induced, luminescence 8 h; stronger effect = lower value; AID 2098;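 active = more than half of replicate wells show activity change below -50%, luminescence cut by over half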;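 also: luciferase reports HSF-1 transcriptional activity via heat shock element; 0% = median of DMSO wells and -100% = zero luminescence signal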
Starred values were filed as active, the others as inactive; ? = inconclusive; . = not tested or not shown. Most compounds without a hit are left out; they make up all but 3.9% or so of the library.

SMILES	HSF1 activator	MITF act	Wnt act	esBAF inh	HSF1 inh
CN(C)CC(=O)N1[C@@H]2c3ccc(-c4cccnc4)c(=O)n3C[C@H]1[C@H](CO)[C@H]2C(=O)NC1CCC1	.	.	.	-2.2	.
CCCNC(=O)N1[C@H](CO)[C@H](c2ccccc2)[C@@H]1CNC(C)=O	.	.	.	-0.9	.
COc1cccc(C(=O)Nc2sc3c(c2C(=O)O)CCCC3)c1	3.1	6.7	26.4	55.5*	0.9
C=CCn1c(C)cc(-c2csc(NC(=O)C3=COCCO3)n2)c1C	-3.4	119.6*	-13.9	.	-1.3
O=C(NCC1CCCO1)c1ccc2c3n(nc2c1)-c1ccccc1CO3 (stereo unspecified)	11.3	?	?	69.8*	17.4
CCCCC(=O)Nc1ccc(C(=O)c2ccccc2)cc1	18.5	23.1	-3.8	48.6*	8.9
C/C(=N\NC(=O)c1csc(C)c1C)c1ccc(C)s1	-14.0	41.2	-1.8	.	2.6
CCC(=O)Nc1nc2ccc3nc(C)sc3c2s1	26.7	44.3	21.7	46.2*	15.9
CCn1cc(S(=O)(=O)Nc2ccc3c(c2)OCCO3)cn1	-82.9	-22.5	-4.0	.	-80.5*
O=C(Nc1nc(-c2ccc(Cl)s2)cs1)c1cccs1	41.9	41.4	.	69.3*	20.5
CCc1ccc(-c2csc(-c3c[nH]c4ccccc34)n2)cc1	2.9	67.8	.	65.9*	5.9
CCCN1C[C@H](C)[C@H](OC)CN(C)C(=O)c2cc(NC(=O)Nc3c(C)noc3C)ccc2OC[C@H]1C	.	.	.	-6.0	.
CC(C)(C)[S@](=O)N1Cc2cc(C(=O)N3CCc4ccccc4C3)nc(-c3cccc(-c4cncnc4)c3)c2[C@@H]1CCO	.	.	.	-6.3	.
O=C(NCCc1ccccc1)[C@@H]1[C@@H](CO)[C@@H]2Cn3c(ccc(-c4ccccc4)c3=O)[C@H]1N2	.	.	.	-3.7	.
CC(=O)N(C)C[C@@H]1Oc2ncc(C#CC(C)(C)O)cc2C(=O)N([C@H](C)CO)C[C@H]1C	.	.	.	-1.2	.
CC(C)NC(=O)Nc1ccc2c(c1)CC(=O)N([C@@H](C)CO)C[C@@H](C)[C@H](CN(C)C(=O)Nc1ccc(C(F)(F)F)cc1)O2	.	.	.	-2.9	.
O=c1c2ccccc2nc(SCc2ccccc2)n1Cc1ccco1	-6.1	-1.9	.	.	7.9
Cc1ccc(C2CN=NC23CCc2ccccc2C3=O)cc1 (stereo unspecified)	11.9	7.0	3.0	48.2*	5.3
O=C(C[C@@H]1CC[C@H]2[C@@H](COC[C@@H](O)CN2Cc2cccc(C(F)(F)F)c2)O1)NCCc1ccccc1	.	.	.	4.8	.
Cc1cc(C)c2c(N)c(C(=O)NCC3CCCCC3)sc2n1	14.8	88.5*	-3.7	7.7	16.6
COc1ccc(C(=O)OCc2cc(=O)n3c(C)csc3n2)cc1F	.	106.0*	18.7	72.7*	.
COc1ccc(NC(=O)Nc2ccc3c(c2)C(=O)N([C@H](C)CO)C[C@H](C)[C@H](CN(C)C(=O)NC(C)C)OCCCC[C@H](C)O3)cc1	.	.	.	1.0	.
O=C(CCc1ccccc1)NCC(=O)N/N=C/c1ccc2c(c1)OCO2	-3.8	15.3	15.5	.	-2.5
Cc1ccccc1NC1=C/C(=N\S(=O)(=O)c2ccc(C(=O)O)cc2)c2ccccc2C1=O	-0.9	-21.2	1.3	2.5	-9.0
Cc1cc(C)c2c(N)c(C(=O)Nc3ccc(F)cc3)sc2n1	37.6	52.2	51.0*	26.0	11.1
SMILES	HSF1 activator	MITF act	Wnt act	esBAF inh	HSF1 inh
CCS(=O)(=O)Nc1ccc2c(c1)C(=O)N(C)[C@H]1CC[C@H](CC(=O)N3CCN(C)CC3)O[C@@H]1CO2	.	.	.	-4.2	.
Fc1ccc(CNc2ncnc3c2cnn3-c2ccccc2)cc1	48.5	32.1	-0.7	48.7*	7.5
CC1(C)CC(=O)C=C(Nc2ccc(Br)cc2F)C1	-70.1	.	0.7	1.4	-63.5*
Cn1c(=O)oc2cc(S(=O)(=O)Nc3ccc4c(c3)OCO4)ccc21	1.6	-3.1	2.1	45.3*	0.3
c1ccc(-c2csc(Nc3ncccn3)n2)cc1	41.7	39.7	.	.	24.3
Cc1c(C(=O)Nc2c(F)cccc2F)sc2ncn(CC(=O)N3CCCCC3)c(=O)c12	0.6	0.8	-1.8	-4.8	0.8
Clc1ccc(Cn2nnc(-c3ccccc3)n2)cc1	38.8	71.8	-2.0	46.9*	20.4

Source: PubChem
